Assay results reported in PubChem BioAssay (NCI).
About 79,000 compounds went through this panel and 15% of them were active in at least one assay; those are over-represented in the sample as a whole. Values without a mark were called inactive. Active and inactive are the calls of the source. Cut-off read from the data, not from the text of the source: active = growth inhibition above about 70%; inactive = the rest.

Legend:
[1] = NCI Yeast Anticancer Drug Screen. Data for the rad50EPP+ strain (AID 151);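 note: 0% = growth of vehicle-treated control cultures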; details: S. cerevisiae rad50 mutant strain, active compounds read high
Summary of the method: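 Vehicle-normalised growth inhibition; rad50EPP+ yeast strain, altered in DNA damage repair, compound-treated.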

[2] = NCI Yeast Anticancer Drug Screen. Data for the mgt1 strain (AID 153); details: S. cerevisiae mgt1 mutant growth inhibition, active compounds read high
Summary of the method: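 Vehicle-normalized growth inhibition is determined in mgt1 yeast, a strain selected for a defined alteration in DNA repair or cell cycle control.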

[3] = NCI Yeast Anticancer Drug Screen. Data for the rad50 strain (AID 155);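 note: 0% = growth of vehicle-only cultures of the same strain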; details: S. cerevisiae rad50 strain growth inhibition, active compounds read high
Summary of the method: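 Inhibition values express reduced yeast growth in compound-treated cultures relative to vehicle-treated controls.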

[4] = NCI Yeast Anticancer Drug Screen. Data for the mec2-1 strain (AID 157); details: S. cerevisiae mec2-1 strain, active compounds read high
Summary of the method: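 Mutant yeast (mec2-1) grown with compound; growth inhibition relative to vehicle control reported.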

[5] = NCI Yeast Anticancer Drug Screen. Data for the rad14 strain (AID 159);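 note: 0% = growth of vehicle-treated control cultures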; details: S. cerevisiae rad14 strain growth inhibition, active compounds read high
Summary of the method: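 A mutant yeast strain defective in DNA damage repair is treated with compound; inhibition of its growth is scored against untreated, vehicle-exposed cultures.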

[6] = NCI Yeast Anticancer Drug Screen. Data for the sgs1 mgt1 strain (AID 161);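 note: 0% = growth of cultures given vehicle only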; details: S. cerevisiae sgs1 mgt1 strain, active compounds read high
Summary of the method: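 This yeast growth screen uses a strain with defined DNA-repair lesions; compound-treated growth is compared with vehicle-treated growth.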

[7] = NCI Yeast Anticancer Drug Screen. Data for the CLN2oe strain (AID 163);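 note: 0% = growth of vehicle-only control cultures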; details: S. cerevisiae CLN2oe strain, active compounds read high
Summary of the method: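 Compounds are applied to yeast harbouring a defined cell-cycle control change; reduced growth compared with vehicle-treated controls gives the value.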

[8] = NCI Yeast Anticancer Drug Screen. Data for the cln2 rad14 strain (AID 165);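 note: 0% = growth equal to vehicle treated cultures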; details: S. cerevisiae cln2 rad14 strain, active compounds read high
Summary of the method: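 Readout is yeast growth inhibition versus vehicle-treated controls, using a strain with cln2 and rad14 alterations exposed to compound.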

[9] = NCI Yeast Anticancer Drug Screen. Data for the bub3 strain (AID 167); details: S. cerevisiae bub3 mutant strain, active compounds read high
Summary of the method: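 Steps: expose the mutant yeast strain to compound; grow alongside vehicle-treated cultures; measure growth; express inhibition against the vehicle cultures.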

[10] = NCI Yeast Anticancer Drug Screen. Data for the mlh1 strain (AID 171);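 note: 0% = growth of vehicle-treated control cultures of the same strain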; details: S. cerevisiae mlh1 strain growth inhibition, active compounds read high
Summary of the method: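 Measured: yeast growth. Reference: vehicle-treated controls. Organism: strain with a defined alteration affecting DNA damage repair or cell cycle control, treated with compound.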

[11] = NCI Yeast Anticancer Drug Screen. Data for the sgs1 strain (AID 173);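 note: 0% = growth of vehicle-only control cultures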; details: S. cerevisiae sgs1 mutant, active compounds read high
Summary of the method: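 Each compound was added to cultures of the altered yeast strain. Growth was recorded, and inhibition was derived by comparison with vehicle controls.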

[12] = NCI Yeast Anticancer Drug Screen. Data for the mlh1 rad18 strain (AID 175); details: S. cerevisiae mlh1 rad18 strain growth inhibition, active compounds read high
Summary of the method: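 Genetically defined yeast (DNA repair-deficient) exposed to compounds; growth inhibition determined relative to vehicle.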

[13] = NCI Yeast Anticancer Drug Screen. Data for the rad18 strain (AID 177); details: S. cerevisiae rad18 mutant growth inhibition, active compounds read high
Summary of the method: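 Vehicle-treated cultures served as the baseline for scoring compound-induced growth inhibition in DNA-repair-mutant yeast.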

[14] = at 5.0 µM (retest, dose inferred, filed as 0.5)
[15] = at 50.0 µM (retest, dose inferred, filed as 5.0)

SMILES: CCN(CCCl)c1cc(CN(C)C)cc(NC(=O)c2ccc(C(=O)Nc3cc(CN(C)C)cc(N(CC)CCCl)c3)cc2)c1
- growth inhibition ([1]; at 1.2 µM): 17%
- growth inhibition ([1]; at 3.7 µM): 32%
- growth inhibition ([1]; at 11.0 µM): 9%
- growth inhibition ([1]; at 33.0 µM): 19%
- growth inhibition ([1]; at 100.0 µM): 35%
- growth inhibition ([2]; at 1.2 µM): 5%
- growth inhibition ([2]; at 3.7 µM): 3%
- growth inhibition ([2]; at 11.0 µM): -6%
- growth inhibition ([2]; at 33.0 µM): 10%
- growth inhibition ([2]; at 100.0 µM): 89% (active)
- growth inhibition ([3]; at 1.2 µM): 3%
- growth inhibition ([3]; at 3.7 µM): 11%
- growth inhibition [3, 14]: 36%
- growth inhibition ([3]; at 11.0 µM): 4%
- growth inhibition ([3]; at 33.0 µM): 58%
- growth inhibition [3, 15]: 93% (active)
- growth inhibition ([3]; at 50.0 µM): 73.5% (active)
- growth inhibition ([3]; at 100.0 µM): 96% (active)
- growth inhibition ([4]; at 1.2 µM): -8%
- growth inhibition ([4]; at 3.7 µM): 1%
- growth inhibition [4, 14]: 26%
- growth inhibition ([4]; at 11.0 µM): -9%
- growth inhibition ([4]; at 33.0 µM): 8%
- growth inhibition [4, 15]: 95% (active)
- growth inhibition ([4]; at 50.0 µM): 37.5%
- growth inhibition ([4]; at 100.0 µM): 90% (active)
- growth inhibition ([5]; at 1.2 µM): -11%
- growth inhibition ([5]; at 3.7 µM): -13%
- growth inhibition ([5]; at 11.0 µM): -6%
- growth inhibition ([5]; at 33.0 µM): 56%
- growth inhibition ([5]; at 100.0 µM): 96% (active)
- growth inhibition [6, 14]: 39%
- growth inhibition [6, 15]: 97% (active)
- growth inhibition ([6]; at 50.0 µM): 65.2%
- growth inhibition ([7]; at 1.2 µM): 15%
- growth inhibition ([7]; at 3.7 µM): 14%
- growth inhibition ([7]; at 11.0 µM): 17%
- growth inhibition ([7]; at 33.0 µM): 27%
- growth inhibition ([7]; at 100.0 µM): 47%
- growth inhibition [8, 14]: 6%
- growth inhibition [8, 15]: 58%
- growth inhibition ([8]; at 50.0 µM): 35%
- growth inhibition ([9]; at 1.2 µM): -30%
- growth inhibition ([9]; at 3.7 µM): -28%
- growth inhibition [9, 14]: 32%
- growth inhibition ([9]; at 11.0 µM): -14%
- growth inhibition ([9]; at 33.0 µM): -22%
- growth inhibition [9, 15]: 97% (active)
- growth inhibition ([9]; at 50.0 µM): -8.9%
- growth inhibition ([9]; at 100.0 µM): 75% (active)
- growth inhibition ([10]; at 1.2 µM): -6%
- growth inhibition ([10]; at 3.7 µM): -6%
- growth inhibition ([10]; at 11.0 µM): -9%
- growth inhibition ([10]; at 33.0 µM): 28%
- growth inhibition ([10]; at 100.0 µM): 90% (active)
- growth inhibition ([11]; at 1.2 µM): 5%
- growth inhibition ([11]; at 3.7 µM): 3%
- growth inhibition ([11]; at 11.0 µM): 7%
- growth inhibition ([11]; at 33.0 µM): 65%
- growth inhibition ([11]; at 100.0 µM): 94% (active)
- growth inhibition [12, 14]: 71% (active)
- growth inhibition [12, 15]: 98% (active)
- growth inhibition ([12]; at 50.0 µM): 91.7% (active)
- growth inhibition ([13]; at 1.2 µM): 3%
- growth inhibition ([13]; at 3.7 µM): 57%
- growth inhibition ([13]; at 11.0 µM): 85% (active)
- growth inhibition ([13]; at 33.0 µM): 90% (active)
- growth inhibition ([13]; at 100.0 µM): 97% (active)

SMILES: c1ccc2c3ccn4cc5c(cc4c-3nc2c1)CCCC5
- growth inhibition [3, 14]: 10%
- growth inhibition [3, 15]: 97% (active)
- growth inhibition ([3]; at 50.0 µM): 86.9% (active)
- growth inhibition [4, 14]: 23%
- growth inhibition [4, 15]: 98% (active)
- growth inhibition ([4]; at 50.0 µM): 86.6% (active)
- growth inhibition [6, 14]: 22%
- growth inhibition [6, 15]: 98% (active)
- growth inhibition ([6]; at 50.0 µM): 86.2% (active)
- growth inhibition [8, 14]: 6%
- growth inhibition [8, 15]: 96% (active)
- growth inhibition ([8]; at 50.0 µM): 73.2% (active)
- growth inhibition [9, 14]: 1%
- growth inhibition [9, 15]: 97% (active)
- growth inhibition ([9]; at 50.0 µM): 87% (active)
- growth inhibition [12, 14]: 26%
- growth inhibition [12, 15]: 98% (active)
- growth inhibition ([12]; at 50.0 µM): 85.2% (active)
